# ALOX12 inh – blocks human arachidonate 12S-lipoxygenase | P18054 | purified 12hLO, xylenol orange hydroperoxide absorbance | Potency, µM (top dose mostly 108 µM), for inactives: top-dose activity change, negative = inhibition, actives largely listed as inhibitors | 580,000 compounds, 1.1% hits; further: on the % scale 0 is the no-effect control and ±100 the full control effect
#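 Purified human 12hLO at 150 nM in 25 mM Hepes, 0.01% Triton X-100, pH 7.0, preincubated 15 min at room temperature with compound. Reaction started with 40 uM arachidonic acid, 30 min at room temperature. Hydroperoxide measured by Fe-xylenol orange, 573/405 nm absorbance ratio.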
# HP1b binding inh – inhibitors of HP1-beta chromodomain binding to methylated histone tails | AlphaScreen HP1-beta / biotin-H3K9me3 peptide binding | Potency, µM (highest dose often 114 µM), without a hit: at the highest dose activity change, negative = inhibition, actives largely listed as inhibitors | 390,000 compounds, 0.56% hits | AID 540317; further: nearly all actives have a fitted effect of over 70% in size
# Target sequence (P83916 whole entry, looked up): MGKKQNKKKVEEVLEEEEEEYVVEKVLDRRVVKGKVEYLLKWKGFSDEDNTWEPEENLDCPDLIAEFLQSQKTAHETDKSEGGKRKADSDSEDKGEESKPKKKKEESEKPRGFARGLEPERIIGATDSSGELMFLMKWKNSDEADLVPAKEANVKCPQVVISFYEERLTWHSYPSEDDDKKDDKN
#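 AlphaScreen: HP1-beta (50 nM) preformed 30 min with biotin-H3(1-18)K9me3 peptide (50 nM) in PBS pH 7.4, 0.01% Tween-20. Compound added for 30 min at RT, then streptavidin donor/nickel chelate acceptor beads (10 ug/mL) for 30 min.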
# PLK1 PBD inh – inhibitors of human PLK1 polo-box domain binding. Potency, µM, for inactives: max response, negative = inhibition, hits mostly inhibitors. 360,000 compounds, 2.8% hits. AID 720504. Plk1 PBD binding of FITC phosphopeptide, fluorescence polarization; further: series mostly up to about 57 µM; on the % scale 0 is the no-effect control and ±100 the full control effect; nearly all actives have a fitted effect of over 65% in size
# JMJD2A Tudor – blocks the human JMJD2A Tudor domain; O75164; AlphaScreen JMJD2A-Tudor / H3K4me3 peptide binding; Potency, µM (highest dose often 114 µM), for inactives: at the top dose activity change, negative = inhibition, actives largely listed as inhibitors; 390,000 compounds, 4.4% hits; AID 504339; further: on the % scale 0 is the no-effect control and ±100 the full control effect; nearly all actives have a fitted effect of over 50% in size
# BAZ2B block – inhibitors of human BAZ2B bromodomain; Q9UIF8; AlphaScreen BAZ2B-H3K14Ac peptide displacement; Potency, µM (series often up to 114 µM), for inactives: at the top dose activity change, negative = inhibition, hits mostly inhibitors; 360,000 compounds, 4.4% hits; further: on the % scale 0 is the no-effect control and ±100 the full control effect; nearly all actives have a fitted effect of over 60% in size
#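 Protein-peptide AlphaScreen: BAZ2B 50 nM, b-H3K14Ac 50 nM, 1x PBS pH 7.4 + 0.01% Tween-20. Preincubation 30 min RT; cpd 30 min RT (top 110 uM); beads 20 min RT, light-protected.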
# G9a block – inhibitors of human histone lysine methyltransferase G9a; Potency, µM (top dose mostly 102 µM), without a hit: at the highest dose activity, negative = inhibition, actives largely listed as inhibitors; Q96KQ7; 350,000 compounds, 8.8% hits; G9a H3K9 monomethylation, AlphaScreen, 2 h; further: on the % scale 0 is the no-effect control and ±100 the full control effect; nearly all actives have a fitted effect of over 75% in size
# Target sequence (Q96KQ7 913-1193 limits assumed): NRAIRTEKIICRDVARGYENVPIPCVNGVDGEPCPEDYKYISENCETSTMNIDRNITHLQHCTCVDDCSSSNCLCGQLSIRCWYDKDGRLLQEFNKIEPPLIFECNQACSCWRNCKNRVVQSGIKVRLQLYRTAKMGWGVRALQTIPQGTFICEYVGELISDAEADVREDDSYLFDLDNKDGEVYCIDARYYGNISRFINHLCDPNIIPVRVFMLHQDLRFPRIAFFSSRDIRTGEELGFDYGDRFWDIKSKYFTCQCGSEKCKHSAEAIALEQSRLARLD
#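 G9a (20 nM) preincubated 15 min RT with compounds, then 500 nM biotinylated H3K9 peptide and 20 uM SAM added; 2 h RT reaction. Monomethyl-H3K9 product detected by AlphaScreen with anti-H3K9me1 antibody, streptavidin donor and anti-rabbit IgG acceptor beads.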
# * marks the source's active call; other numbers are inactive results; ? = inconclusive; . = no result shown; [ ] = dose if it differs, or a comment. The list is not random: actives were taken first. Their share in the collection is about 9%. The call rests on the fitted dose curve; in most records, active means well fitted curve in the direction sought with a large enough effect; inconclusive means small, poorly fitted or top-dose-only effect, or another doubt; inactive means no such curve, though single readings can be large; an effect the other way counts as inactive or inconclusive. Potency means the concentration at half of the fitted maximal effect.
SMILES,ALOX12 inh,HP1b binding inh,PLK1 PBD inh,JMJD2A Tudor,BAZ2B block,G9a block
O=C(Nc1nc(-c2ccccn2)cs1)C1COc2ccccc2O1 (configuration not stated),11.2%,44.4%,-7.2%,56.2µM*,20µM*,-2.9%[59 µM]
Cc1cc(C(=O)N/N=C2\CC(=O)c3ccccc32)c(C)n1-c1ccc(F)cc1,6.8%,27.7%,-9.5%,-4.4%[11.4 µM],39.8µM*,50.1µM*
O=C(Cc1ccc(Cl)cc1)N1C[C@@H](CO)[C@H](c2ccncc2)C1,42.1%,.,.,.,.,.
Cc1ccc(O)c(/C=N/NC(=O)Cc2ccc(Cl)cc2)c1,-24.2%,57.5%,-5.1%,-14.0%,3.5%,48.9%
CCN1CCCC1CNC(=O)c1ccc(N2CCOCC2)c(NS(=O)(=O)c2ccc(OC)cc2)c1 (configuration not stated),-22.9%,29.9%,-5.9%,-17.2%,-16.3%,50.1µM*
Fc1ccc(/C=N/N2CCN(Cc3ccccc3)CC2)cc1,?,?,2.9%,?,44.7µM*,79.4µM*
Cc1cc(NC(=O)CN2CCCC(C)C2)no1 (configuration not stated),?,50.1µM*,-4.1%,2.82µM*,0.8%,.
O=C(O)c1cccc(NC(=O)C2C3C=CC(C3)C2C(=O)O)c1 (configuration not stated),-3.6%,34.3%,-5.7%,-26.4%,1.8%,50.1µM*
Cc1ccc(CNC(=O)c2nc(S(=O)(=O)Cc3ccc(C)cc3)ncc2Cl)cc1,-9.4%,42.7%,.,4.4%,0.2%,-28.5%[59 µM]
CCN(CC)S(=O)(=O)c1cc(-c2nn(C)c(=O)c3ccccc23)ccc1C,-1.4%,-1.6%,-9.3%,?,50.1µM*,?
Cc1ccc(CNC(=O)c2cc(-c3ccc(C)o3)nc3ccccc23)cc1,3.16µM*,.,.,.,.,.
CCn1c2ccccc2c2cc(NC(=O)COC(=O)c3ccc(O)cc3)ccc21,2.9%,12.7%,1.2%,-22.8%,-20.1%,?
COc1ccccc1NC(=O)c1c(NC(=O)CCC(=O)O)sc2c1CCCCC2,-8.5%,21.2%,-24.8%,-17.9%,-16.0%,-48.0%
CCn1c(-c2cc(-c3cccc(OC)c3)nc3ccccc23)n[nH]c1=S,?,-2.2%,-7.8%,-35.8%,?,1.12µM*
COc1ccc(C2C3C=CCC(c4ccccc4)C3C(=O)N2Cc2ccccc2)cc1Cl (configuration not stated),.,3.3%,.,-20.7%,.,.
Cc1ccc(C(=O)CCC(=O)OCC(=O)Nc2nnc(-c3ccccc3)o2)cc1,?,8.4%,-16.6%,-25.7%,?,-0.7%
COc1ccc(N2CCN(CC(=O)Nc3ccccc3SC)CC2)cc1,-9.9%,?,-5.4%,?,50.1µM*,-50.1%[12.7 µM]
Cc1cc(C)cc(NC(=O)N2CCN(S(C)(=O)=O)CC2)c1,6.0%,32.1%,-29.2%,4.5%[11.4 µM],-9.9%,-34.5%
COc1ccccc1-n1c(SCC(N)=O)nc2c(c1=O)SCC2,?,26.1%,-22.2%,-14.2%,6.3%,?
Cc1cc(C)c(CN2CCC3(Cc4ccccc4CNC3=O)C2)c(C)c1 (configuration not stated),1µM*,.,.,.,.,.
O=C(C1CCCN(c2cnn(Cc3ccccc3)c(=O)c2)C1)N1CCCN(c2ncccn2)CC1 (configuration not stated),44.7%,.,.,.,.,.
Cc1cccc(N/N=C/c2ccc(Cl)c(Cl)c2)c1,3.98µM*,.,.,.,.,.
COC(=O)c1sccc1NC(=O)c1cccnc1,0.0%,-1.4%,26.7µM*,89.1µM*,3.4%,1.4%[59 µM]
CC1CC(C)CN(C(=O)COC(=O)c2cc3ccccc3oc2=O)C1 (configuration not stated),-12.4%,23.2%,-3.2%,1.4%,.,.
C[C@H](CO)N1C[C@H](C)[C@@H](CN(C)Cc2ccc3c(c2)OCCO3)OCc2cnnn2CCCC1=O,-43.5%,.,-2.9%,.,.,.
COc1ccccc1N1CCN(/N=C\c2cccnc2)CC1,?,16.8%,-4.1%,?,79.4µM*,39.8µM*
Cc1ccc(C(=O)CC2(O)C(=O)N(CN3CCOCC3)c3ccccc32)cc1 (configuration not stated),1.8%,19.5%,-1.5%,7.8%,0.0%,?
COc1ccc(-c2cc(C(=O)N/N=C/c3ccc(OC)c(COCC(F)(F)C(F)F)c3)c3ccccc3n2)c(OC)c1,-16.5%,?,2.99µM*,?,-0.5%,6.0%[12.7 µM]
Cc1ccc(C(C)(C)O)cc1,6.4%[176 µM],.,.,.,.,.

# Screening results from PubChem BioAssay.
